High-throughput results as filed in PubChem BioAssay.
miR-122 inh – activators of miR-122 sensor in Huh7 cells; Huh7 psiCHECK-miR122 Renilla luciferase sensor, 48 h; activation, % at 12.5 µM; 340,000 tested, 0.14% active; AID 623901;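 active = mean activation of 30% or more, with every replicate also reaching 30%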;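 also: 0% = median of neutral control wells and 100% = median of positive control wells; higher luciferase signal means stronger suppression of miR-122 activity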
Active calls of the source: *. This is one part of a sample in which hits are shown more often than they occur.

SMILES | miR-122 inh
C[C@@H]1O[C@@H](O[C@H]2C[C@@H](O)[C@]3(CO)[C@H]4[C@H](O)C[C@]5(C)[C@@H](C6COC(=O)C6)CC[C@]5(O)[C@@H]4CC[C@]3(O)C2)[C@H](O)[C@H](O)[C@H]1O (some centres undefined) | -113.6
COc1cc2c(c(OC)c1OC)-c1ccc(O)c(=O)cc1C(NC(C)=O)CC2 (centres undefined) | -96.8
CCCCn1nnnc1C(c1cccc(OC)c1OC)N1CCC2(CC1)C(=O)NCN2c1ccccc1 (centres undefined) | -91.7
COc1ccc(NP(=O)(Oc2ccc(Cl)cc2)Oc2ccc(Cl)cc2)cc1OC | -136.5
CCOc1ccccc1NC(=O)N1CCC2(CC1)OCCO2 | -115.1
COc1ccc(-c2ccc3c(c2)CN(C(=S)NCCc2ccccc2)Cc2cnnn2-3)cc1 | -119.1
CCN(CC)S(=O)(=O)c1ccc(C)c(NCC(=O)Nc2ccc(C#N)c(Cl)c2)c1 | -119.2
O=C1NC(=O)N(CCC2=CCCCC2)C(=O)/C1=C\c1cccs1 | 32.7*
CN=C1CN(O)C(c2ccccc2)c2cc(Cl)ccc2N1 (centres undefined) | -111.4
CN1CCN(c2ccc([N+](=O)[O-])c3no[n+]([O-])c23)CC1 | 35.1*
